esBAF inh: blocks esBAF chromatin remodeling in mouse ES cells; reporter increase, % at 12.5 µM; 350,000 compounds, 2% hits; Bmi1-luciferase knock-in reporter, 24 h; 100% = twice the neutral-well signal; in the data active = activation above about 40%; inconclusive = no clear call, values can overlap the other calls;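 also: 0% = median of the plate's neutral control wells and 100% = double that signal; a rise in the Bmi1 reporter signal indicates esBAF inhibition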
PAX8 reporter: lowers PAX8-driven luciferase in RMG-I cells | RMG-I TPO-luciferase reporter, SteadyGlo, 24 h | inhibition, % at 12.6 µM | 360,000 compounds, 1.2% hits | AID 652154;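 active = mean replicate inhibition at least 60% with every replicate also reaching 60%; inconclusive = only one of the two criteria is met; inactive = mean below 60% and not all replicates reaching 60%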;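 also: luciferase light reporting Pax8 driven TPO promoter activity; plate controls were median of neutral control wells for no effect and mitoxantrone controls for full effect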
Wnt act: activators of Wnt/beta-catenin signaling | Wnt/beta-catenin reporter cell assay, activator, plate reader | activation, % at 9.35 µM | 300,000 compounds, 1.2% hits | AID 743398; in the data active = activation above about 30%, passing the limit was not always enough; inconclusive = no clear call, values can overlap the other calls;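 also: 0% = neutral control wells and 100% = positive control wells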
MITF act: MITF TRPM1 promoter activation in melanoma cells | SK-MEL-5 TRPM1-promoter luciferase, 24 h; % of positive control, neutral wells = 0 | activation, % at 12.5 µM | 300,000 compounds, 0.75% hits | AID 588334;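 active = mean activation of at least 80% with every replicate also reaching 80%; inconclusive = mean reaches 80% but some replicate falls short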;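 also: 0% = neutral control wells and 100% = parthenolide positive control wells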
TRPM1 prom inh: MITF TRPM1 promoter inhibition in SK-MEL-5 cells; SK-MEL-5 TRPM1 promoter luciferase, 24 h; 330,000 compounds, 0.83% hits; AID 488899; inhibition, % at 12.5 µM;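 active = mean inhibition across replicates of 60% or more, whatever share of single replicates reaches that level; inconclusive = some that reach 60%, reason not given; inactive = mean inhibition across replicates below 60%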
EWS-Fli inh: EWS/Fli transcriptional activity inhibition; A673 NR0B1-luciferase reporter, viability-normalised; inhibition, % at 12.6 µM; 350,000 compounds, 0.67% hits;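 active = mean inhibition of at least 50% after viability correction, with every replicate also passing that limit; inconclusive = mean reaches 50% but only one of two replicates passes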;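 also: firefly luciferase signal divided by Alamar Blue viability fluorescence both relative to DMSO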
* marks the source's active call; other numbers are inactive results; ? = inconclusive; . = no result given. This is a sample that favours compounds with a hit; in the whole collection about 4% have one here.

SMILES	esBAF inh	PAX8 reporter	Wnt act	MITF act	TRPM1 prom inh	EWS-Fli inh
COCC#Cc1ccc([C@@H]2[C@@H](CO)N3CCCCN(C(=O)Cc4ccccn4)C[C@@H]23)cc1	.	-4.1	.	.	.	-12.1
Cc1ccc(OC(=O)N(C)C[C@H]2OCc3ccccc3-c3c(n(C)c4ccccc34)C(=O)N([C@@H](C)CO)C[C@@H]2C)cc1	.	43.2	.	.	.	-3.2
CC(N)C(=O)NC1C2C(=C(O)CC(O)C2O)C(=O)OC1(C)C(Cl)Cl (configuration not stated)	.	120.7*	-5.7	.	65.6*	?
CC1=CC(C)CC(C)OC(=O)CC(c2ccc(O)cc2)NC(=O)C(Cc2c(Br)[nH]c3ccccc23)N(C)C(=O)C(C)NC(=O)C(C)C1 (configuration not stated)	.	102.4*	-10.6	.	81.2*	-24.8
CC(=O)c1ccc2c(c1)C1C(Cl)C(Sc3ccccc3[N+](=O)[O-])CC1C(c1ccccc1[N+](=O)[O-])N2 (configuration not stated)	1.6	63.1*	-8.4	-3.4	1.6	.
N#Cc1cccc(-c2ccc([C@@H]3[C@@H](CO)N4CCCCN(C(=O)Cc5ccccc5)C[C@@H]34)cc2)c1	.	-1.7	.	.	.	6.8
Cn1cc(C(=O)OCC(=O)Nc2ccccc2)c2ccccc21	-2.2	-10.6	1.6	6.6	-7.2	6.1
COC(=O)[C@H]1[C@H](CO)[C@H]2Cn3c(ccc(-c4ccccc4F)c3=O)[C@@H]1N2Cc1ccccc1	-0.7	6.0	.	.	.	-12.1
O=C1CNC[C@@H]2[C@@H](c3ccc(Br)cc3)[C@@H](CO)N12	.	-24.8	.	.	.	-0.4
Cc1ccc2c(C)c3ccc4ccccc4c3c[n+]2c1	-24.4	30.6	-5.1	-67.2	67.8*	-43.0
Cn1cc(C(=O)OCC(=O)N2CCCCC2)c2ccccc21	27.8	-38.2	50.5*	8.6	-8.0	-35.8
Cc1ccc(-n2c(=S)[nH]c3ccccc3c2=O)cc1F	61.4*	-83.3	12.8	.	.	-91.9
COC(=O)[C@@H]1[C@@H](CO)[C@@H]2Cn3c(ccc(-c4cccc(OC)c4)c3=O)[C@H]1N2C(=O)c1cnccn1	-2.1	-5.6	.	.	.	3.3
COc1cccc(CN2CC3(C2)[C@H](c2ccccc2)[C@H](CO)N3C(=O)Cc2ccccc2)c1	.	9.0	.	.	.	-0.2
O=c1c2ccccc2[nH]c(=S)n1-c1ccc2c(c1)OCCO2	.	-34.0	37.5*	.	-42.5	-47.8
C=Cc1cc(OC)c2c(c1)c(=O)oc1c2cc(OC)c2c(O)ccc(C3OC(C)C(O)C(C)(O)C3O)c21 (configuration not stated)	.	88.8*	-8.2	-77.1	77.6*	27.7
CC[C@H](C)[C@@H]1NC(=O)CNC(=O)c2csc(n2)[C@H](C(C)(C)O)OC(=O)C(C)(C)[C@H](CCCC(C)(Cl)Cl)OC(=O)c2csc1n2	-32.0	101.7*	-3.5	.	.	2.2
COC1CC2C=C(C)C=CC=CC(=O)NC(c3ccccc3)CC=CCCC(O)CC(=O)C2=C1O (configuration not stated)	.	116.2*	-21.5	.	.	55.4*
Cc1ccc(OC(=O)N(C)C[C@@H]2OCc3ccccc3-c3c(n(C)c4ccccc34)C(=O)N([C@@H](C)CO)C[C@H]2C)cc1	.	97.7*	.	.	.	24.5
COC(=O)c1ccc(NC(=O)CSc2nc3ccc(N4C(=O)C5C6C=CC(C6)C5C4=O)cc3s2)cc1 (configuration not stated)	.	8.4	-0.5	-61.2	62.3*	-22.3
Cc1ccc(C(=O)C2CN(C)CC2C(=O)c2ccc(C)cc2)cc1 (configuration not stated)	60.4*	.	.	12.6	-14.2	.
O=c1c2ccccc2[nH]c(=S)n1-c1cccc(C(F)(F)F)c1	8.9	2.6	-4.2	.	.	10.7
COC(=O)[C@H]1[C@H](CO)[C@H]2Cn3c(ccc(-c4ccccc4)c3=O)[C@@H]1N2CCc1ccccc1	-1.3	.	.	.	.	1.7
N#Cc1ccc2nc(-c3ccc(CN4CCC(n5c(=O)[nH]c6ccccc65)CC4)cc3)c(-c3ccccc3)nc2c1	.	90.8*	-3.2	.	.	6.5
O=C(Cc1ccccc1)N1CCCCN2[C@@H](CO)[C@@H](c3ccc(-c4ccccc4)cc3)[C@@H]2C1	.	5.3	.	.	.	.
CNc1ccc2oc(C[C@H]3O[C@@]4(CC[C@H]3C)O[C@H]([C@H](C)C(=O)c3ccc[nH]3)[C@H](C)C[C@H]4C)nc2c1C(=O)O	-58.6	80.8*	-22.4	-100.8	101.8*	43.1
